# Records with an inconclusive call do not appear. Unmarked numbers belong to inactive results. Active and inactive are the calls of the source. Calls come from the whole dose curve; as a rule, active = well fitted cell-killing curve with a large enough effect; inconclusive = small, poorly fitted or top-dose-only effect, or effect the other way; inactive = flat fitted curve, though single readings scatter.
# System: Tov112D
# Test: Primary qHTS to identify gynecologic anti-cancer compounds using libraries of approved drugs and bioactive compounds (AID 1345084); note: nearly all actives have a fitted effect of over 55% in size
# Settings: Gynecologic cancer cell panel viability, ATPlite luminescence, 48 h; series mostly up to 57.5 µM; activity change, negative = cytotoxicity: at the top concentration
# Procedure, shortened: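 Cells, 1,000 per well, were allowed to settle for 16 h at 37 C before compound addition. Five concentrations were tested for 48 h, and viability was read by ATPlite luminescence after 15 min at room temperature.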
# % is set by controls: 0 for no effect and ±100 for the full control effect; potency is the fitted concentration of half-maximal effect.
Structure (SMILES),"activity change, negative = cytotoxicity",Potency
COc1ccc(C2Sc3ccccc3N(CCN(C)C)C(=O)C2OC(C)=O)cc1 (configuration not stated),23.7% [at 25.3 µM],–
CC1CCC(C(=O)N(c2cc(C#CC(C)(C)C)sc2C(=O)O)C2CCC(O)CC2)CC1 (configuration not stated),0.671%,–
CCOC(=O)C1=C(N)Oc2ccc(Br)cc2C1C(C#N)C(=O)OCC (configuration not stated),–,inactive
CCOc1ccc(Nc2nc(-c3c(C)nc4ccccn34)cs2)cc1,–,158 nM (active)
Cn1c(N2CCCCS2(=O)=O)nc(C(=O)NCc2ccc(F)cc2)c(O)c1=O,-1.4%,–
COC[C@@H](c1ccc(C(F)(F)F)cc1)N1CCN(C2(C)CCN(C(=O)c3c(C)ncnc3C)CC2)C[C@H]1C,4.36%,–
COc1ccc2cc(-c3nc(-c4ccc(S(C)=O)cc4)[nH]c3-c3ccncc3)ccc2c1 (configuration not stated),0.117%,–
COc1ccc2c(Oc3ccc(NC(=O)c4c(C)n(CC(C)(C)O)n(-c5ccccc5)c4=O)nc3)ccnc2c1,-19.4%,–
CC/C(=C(\c1ccccc1)c1ccc(OCCN(C)C)cc1)c1ccccc1,-15.2%,–
COCCOC(=O)C1=C(C)NC2=C(C(=O)CC(c3ccccc3OC)C2)C1c1cccc(O)c1 (configuration not stated),-21.7%,–
O=C(CCN1CCN(C(=O)OCc2cc(Cl)cc(Cl)c2)CC1)c1ccc2[nH]c(=O)oc2c1,13.8%,–
COc1ccc(C2CC(c3ccccc3)=NN2c2ccc(S(N)(=O)=O)cc2)cc1 (configuration not stated),1.76%,–
Cc1ccn(-c2ccc(-c3ncco3)cc2)c(=O)c1-c1ccc2nc(N)ncc2c1,2.14%,–
O=C(Nc1cccc(Br)c1)c1cccc(S(=O)(=O)N2CCCCCC2)c1,-5.74%,–
CS(=O)c1ccc(-c2nc(-c3ccc(F)cc3)c(-c3ccncc3)[nH]2)cc1 (configuration not stated),19.9%,–
COc1ccc2c(Oc3ccc(NC(=O)c4c(C)n(CC(C)(C)O)n(-c5ccccc5)c4=O)cc3F)ccnc2c1,-8.19%,–
CC(C)(C)Cn1c(N)nc2ccc(-c3[nH]c(C(C)(C)C)nc3-c3ccc(F)cc3)nc21,0.484%,–

# Reference: PubChem BioAssay (NCATS)
